# Molecular target: Protein kinase C alpha type (Homo sapiens) (UniProt P17252)
# Settings: at 10 µM
row,Structure (SMILES),residual activity [%]
1,C[S+]([O-])c1ccc(-c2nc(-c3ccc(F)cc3)c(-c3ccncc3)[nH]2)cc1 (configuration not stated),90
2,CCn1cnc2c(Nc3cccc(Cl)c3)nc(N[C@@H]3CCCC[C@@H]3N)nc21,58
3,COC(=O)[C@@]1(O)C[C@H]2O[C@]1(C)n1c3ccccc3c3c4c(c5c6ccccc6n2c5c31)C(=O)NC4,0
4,O=c1[nH]c2ccccc2n1C1CCN(Cc2ccc(-c3nc4cc5[nH]cnc5cc4nc3-c3ccccc3)cc2)CC1,104
5,O=[N+]([O-])/C=C/c1ccc2c(c1)OCO2,111
6,COc1cc2ncnc(Nc3ccc(OCc4ccccc4)cc3)c2cc1OC,114
7,CCc1nc(-c2ccc(OC)cc2)[nH]c1-c1ccncc1,105
8,O=C1Nc2ccc3ncsc3c2/C1=C/c1c[nH]cn1,18
9,COc1ccc2c(c[n+](C)c3c4cc5c(cc4ccc23)OCO5)c1OC,100

# Molecular target: Protein kinase C beta type (Homo sapiens) (UniProt P05771)
# Sequence (P05771 2-671 limits assumed): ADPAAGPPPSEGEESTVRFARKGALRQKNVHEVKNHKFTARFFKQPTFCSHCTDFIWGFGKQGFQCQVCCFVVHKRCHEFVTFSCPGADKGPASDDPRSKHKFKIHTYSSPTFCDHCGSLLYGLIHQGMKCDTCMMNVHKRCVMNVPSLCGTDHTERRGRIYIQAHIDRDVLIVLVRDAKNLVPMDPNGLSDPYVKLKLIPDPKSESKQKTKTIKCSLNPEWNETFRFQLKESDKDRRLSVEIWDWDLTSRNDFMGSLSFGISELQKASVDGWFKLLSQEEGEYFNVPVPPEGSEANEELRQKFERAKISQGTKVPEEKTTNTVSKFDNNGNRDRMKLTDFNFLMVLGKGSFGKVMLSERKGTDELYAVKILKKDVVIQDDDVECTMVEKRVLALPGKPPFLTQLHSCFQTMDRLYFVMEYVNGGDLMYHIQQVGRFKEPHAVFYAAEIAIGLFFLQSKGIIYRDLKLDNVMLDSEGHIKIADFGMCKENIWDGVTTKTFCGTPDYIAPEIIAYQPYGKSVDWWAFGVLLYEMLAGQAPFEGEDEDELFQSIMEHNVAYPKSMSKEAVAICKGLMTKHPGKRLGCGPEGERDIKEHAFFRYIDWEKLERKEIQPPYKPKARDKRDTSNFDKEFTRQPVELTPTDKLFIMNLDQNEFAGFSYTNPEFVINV
# Settings: at 1 µM
row,Structure (SMILES),residual activity [%]
1,C[S+]([O-])c1ccc(-c2nc(-c3ccc(F)cc3)c(-c3ccncc3)[nH]2)cc1 (configuration not stated),101
2,CCn1cnc2c(Nc3cccc(Cl)c3)nc(N[C@@H]3CCCC[C@@H]3N)nc21,98
3,c1cc(-c2cnn3cc(-c4ccc(OCCN5CCCCC5)cc4)cnc23)ccn1,118
4,COC(=O)[C@@]1(O)C[C@H]2O[C@]1(C)n1c3ccccc3c3c4c(c5c6ccccc6n2c5c31)C(=O)NC4,53
5,O=c1[nH]c2ccccc2n1C1CCN(Cc2ccc(-c3nc4cc5[nH]cnc5cc4nc3-c3ccccc3)cc2)CC1,102
6,O=[N+]([O-])/C=C/c1ccc2c(c1)OCO2,113
7,COc1cc2ncnc(Nc3ccc(OCc4ccccc4)cc3)c2cc1OC,123
8,COc1cc(OC)c(/C=C2\C(=O)Nc3ccccc32)c(OC)c1,105
9,CC(C)(C)c1cc(C=C(C#N)C#N)cc(Br)c1O,106
10,O=C1NC(=O)c2c1c1c3ccccc3n3c1c1c2c2ccccc2n1C1CCC3O1,95
11,CCc1nc(-c2ccc(OC)cc2)[nH]c1-c1ccncc1,127
12,O=C1Nc2ccc3ncsc3c2/C1=C/c1c[nH]cn1,55

# Molecular target: Protein kinase C beta type (Homo sapiens) (UniProt P05771)
# Settings: at 10 µM
row,Structure (SMILES),residual activity [%]
1,C[S+]([O-])c1ccc(-c2nc(-c3ccc(F)cc3)c(-c3ccncc3)[nH]2)cc1 (configuration not stated),70
2,CCn1cnc2c(Nc3cccc(Cl)c3)nc(N[C@@H]3CCCC[C@@H]3N)nc21,85
3,c1cc(-c2cnn3cc(-c4ccc(OCCN5CCCCC5)cc4)cnc23)ccn1,104
4,COC(=O)[C@@]1(O)C[C@H]2O[C@]1(C)n1c3ccccc3c3c4c(c5c6ccccc6n2c5c31)C(=O)NC4,13
5,O=c1[nH]c2ccccc2n1C1CCN(Cc2ccc(-c3nc4cc5[nH]cnc5cc4nc3-c3ccccc3)cc2)CC1,93
6,COc1cc2ncnc(Nc3ccc(OCc4ccccc4)cc3)c2cc1OC,106
7,COc1cc(OC)c(/C=C2\C(=O)Nc3ccccc32)c(OC)c1,103
8,CC(C)(C)c1cc(C=C(C#N)C#N)cc(Br)c1O,97
9,O=C1NC(=O)c2c1c1c3ccccc3n3c1c1c2c2ccccc2n1C1CCC3O1,91
10,CCc1nc(-c2ccc(OC)cc2)[nH]c1-c1ccncc1,105
11,O=C1Nc2ccc3ncsc3c2/C1=C/c1c[nH]cn1,12

# From ChEMBL document CHEMBL2218924, “A broad activity screen in support of a chemogenomic map for kinase signalling research and drug discovery” (Biochem J, 2013)
